“And” between values parts separate entries of the source, which are not always exact repeats. Equal entries are not always repeated. About 79,000 compounds went through this panel and 15% of them were active in at least one assay; those are over-represented in the sample as a whole. Some structures have more than one record in an assay (separate samples or runs), and their calls can disagree. The source made the active and inactive calls. No stated cut-off is given here; in the data, active means growth inhibition above about 70%; inactive means the rest.
What was measured:
[1] = NCI Yeast Anticancer Drug Screen. Data for the rad52 strain (AID 147);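 further: 0% = growth of vehicle-treated control cultures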; settings: S. cerevisiae rad52 mutant growth inhibition, stronger effect = higher value
Summary of the method: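 Yeast strain carrying a DNA damage repair alteration was exposed to test compounds. Growth inhibition was measured relative to vehicle-treated controls.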

[2] = NCI Yeast Anticancer Drug Screen. Data for the wt1 strain (AID 149);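 further: 0% = growth of vehicle-treated wt1 cultures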; settings: S. cerevisiae wt1 strain (SPY 50644) growth inhibition, stronger effect = higher value
Summary of the method: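 Each compound is tested on wt1 yeast and the loss of growth versus vehicle gives the inhibition value.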

[3] = NCI Yeast Anticancer Drug Screen. Data for the rad50EPP+ strain (AID 151);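 further: 0% = growth of vehicle-treated control cultures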; settings: S. cerevisiae rad50 mutant strain, stronger effect = higher value
Summary of the method: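 Yeast strain carrying rad50 alteration (rad50EPP+) exposed to compounds; growth inhibition measured relative to vehicle-treated controls.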

[4] = NCI Yeast Anticancer Drug Screen. Data for the mgt1 strain (AID 153); settings: S. cerevisiae mgt1 mutant growth inhibition, stronger effect = higher value
Summary of the method: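 Yeast mgt1 strain (DNA repair/cell-cycle alteration panel) exposed to compounds; growth inhibition measured relative to vehicle-treated controls.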

[5] = NCI Yeast Anticancer Drug Screen. Data for the rad50 strain (AID 155);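 further: 0% = growth of vehicle-only cultures of the same strain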; settings: S. cerevisiae rad50 strain growth inhibition, stronger effect = higher value
Summary of the method: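 Vehicle-treated cultures provide the reference for the growth inhibition reported for compound-exposed, repair-deficient yeast.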

[6] = NCI Yeast Anticancer Drug Screen. Data for the mec2-1 strain (AID 157); settings: S. cerevisiae mec2-1 strain, stronger effect = higher value
Summary of the method: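 mec2-1 yeast strain, carrying an alteration in DNA damage repair or cell cycle control, was exposed to compounds; growth inhibition was measured relative to vehicle-treated controls.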

[7] = NCI Yeast Anticancer Drug Screen. Data for the rad14 strain (AID 159);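 further: 0% = growth of vehicle-treated control cultures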; settings: S. cerevisiae rad14 strain growth inhibition, stronger effect = higher value
Summary of the method: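 Inhibition of growth is reported for a repair-deficient yeast mutant following compound treatment, calculated relative to cultures that received vehicle.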

[8] = NCI Yeast Anticancer Drug Screen. Data for the sgs1 mgt1 strain (AID 161);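 further: 0% = growth of cultures given vehicle only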; settings: S. cerevisiae sgs1 mgt1 strain, stronger effect = higher value
Summary of the method: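 Percent growth inhibition was derived by comparing compound-exposed mutant yeast with vehicle-exposed cultures. The strain carries alterations in DNA damage repair.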

[9] = NCI Yeast Anticancer Drug Screen. Data for the cln2 rad14 strain (AID 165);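 further: 0% = growth equal to vehicle treated cultures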; settings: S. cerevisiae cln2 rad14 strain, stronger effect = higher value
Summary of the method: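 Yeast carrying cln2 and rad14 alterations (cell cycle control and DNA damage repair) were exposed to compounds. Growth inhibition was measured against vehicle-treated controls.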

[10] = NCI Yeast Anticancer Drug Screen. Data for the bub3 strain (AID 167); settings: S. cerevisiae bub3 mutant strain, stronger effect = higher value
Summary of the method: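 Mutant yeast screening strain plus compound; vehicle-treated cultures serve as the 0% inhibition reference.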

[11] = NCI Yeast Anticancer Drug Screen. Data for the wt2 strain (AID 169); settings: S. cerevisiae wt2 strain growth inhibition, stronger effect = higher value
Summary of the method: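 Yeast cells were exposed to test compounds, and growth inhibition was measured relative to vehicle-treated controls.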

[12] = NCI Yeast Anticancer Drug Screen. Data for the mlh1 strain (AID 171);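 further: 0% = growth of vehicle-treated control cultures of the same strain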; settings: S. cerevisiae mlh1 strain growth inhibition, stronger effect = higher value
Summary of the method: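 Yeast carrying a defined genetic alteration in DNA damage repair or cell cycle control were exposed to test compounds. Growth inhibition was measured relative to vehicle-treated controls.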

[13] = NCI Yeast Anticancer Drug Screen. Data for the sgs1 strain (AID 173);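 further: 0% = growth of vehicle-only control cultures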; settings: S. cerevisiae sgs1 mutant, stronger effect = higher value
Summary of the method: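 Yeast mutant strains carrying defined defects in DNA damage repair or cell cycle control were exposed to test compounds. Growth inhibition was scored against vehicle-treated controls.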

[14] = NCI Yeast Anticancer Drug Screen. Data for the mlh1 rad18 strain (AID 175); settings: S. cerevisiae mlh1 rad18 strain growth inhibition, stronger effect = higher value
Summary of the method: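 Growth inhibition of the yeast strain was measured after compound exposure and expressed relative to vehicle-treated controls. The strain carries defined defects in DNA damage repair.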

[15] = NCI Yeast Anticancer Drug Screen. Data for the rad18 strain (AID 177); settings: S. cerevisiae rad18 mutant growth inhibition, stronger effect = higher value
Summary of the method: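 Yeast carrying a defined DNA damage repair alteration were exposed to compounds. Growth inhibition was expressed relative to vehicle-treated controls.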

[16] = at 5.0 µM (retest, dose inferred, filed as 0.5)
[17] = at 50.0 µM (retest, dose inferred, filed as 5.0)

Measured: growth inhibition

C/C(=N\O)c1ccc2ccc3ccccc3c2c1
85% (active) and 65% (inactive): [5]; [17]
inactive: [1]; at 1.2 µM -2% | [1]; at 3.7 µM 11% | [1]; at 11.0 µM 49% | [2]; at 1.2 µM -4% | [2]; at 3.7 µM -5% | [2]; at 11.0 µM -9% | [2]; at 33.0 µM 7% | [3]; at 1.2 µM 12% | [3]; at 3.7 µM 35% | [4]; at 1.2 µM 1% | [4]; at 3.7 µM 0% | [4]; at 11.0 µM 2% | [4]; at 33.0 µM 37% | [5]; at 1.2 µM 4% | [5]; at 3.7 µM 12% | [5]; [16] -142% and 7% | [5]; at 11.0 µM 68% | [6]; at 1.2 µM 0% | [6]; at 3.7 µM 1% | [6]; [16] -43% and -1% | [6]; at 11.0 µM 15% | [6]; at 33.0 µM 30% | [6]; [17] -2% and 31% | [7]; at 1.2 µM 2% | [7]; at 3.7 µM 12% | [7]; at 11.0 µM 22% | [7]; at 33.0 µM 41% | [8]; [16] -60% and 0% | [8]; [17] 53% and 65% | [9]; [16] -49% and -8% | [9]; [17] 12% and 31% | [10]; at 1.2 µM 4% | [10]; at 3.7 µM 3% | [10]; [16] -50% and 1% | [10]; at 11.0 µM 29% | [11]; at 1.2 µM -1% | [11]; at 3.7 µM -1% | [11]; at 11.0 µM 0% | [11]; at 33.0 µM 35% | [12]; at 1.2 µM 3% | [12]; at 3.7 µM -3% | [12]; at 11.0 µM 7% | [12]; at 33.0 µM 61% | [13]; at 1.2 µM -2% | [13]; at 3.7 µM -3% | [13]; at 11.0 µM 33% | [14]; [16] -113% and 3% | [15]; at 1.2 µM 5% | [15]; at 3.7 µM 13% | [15]; at 11.0 µM 52%
94.5% (active) and 56.8% (inactive): [10]; at 50.0 µM
77.6% (active) and 30.2% (inactive): [9]; at 50.0 µM
93.7% (active) and 7.85% (inactive): [6]; at 50.0 µM
active: [1]; at 33.0 µM 95% | [1]; at 100.0 µM 95% | [2]; at 100.0 µM 93% | [3]; at 11.0 µM 74% | [3]; at 33.0 µM 90% | [3]; at 100.0 µM 94% | [4]; at 100.0 µM 94% | [5]; at 33.0 µM 95% | [5]; at 50.0 µM 96.3% and 78.3% | [5]; at 100.0 µM 97% | [6]; at 100.0 µM 94% | [7]; at 100.0 µM 94% | [8]; at 50.0 µM 93.1% and 80.3% | [10]; at 33.0 µM 78% | [10]; [17] 72% | [10]; at 100.0 µM 94% | [11]; at 100.0 µM 92% | [12]; at 100.0 µM 90% | [13]; at 33.0 µM 80% | [13]; at 100.0 µM 95% | [14]; at 50.0 µM 96.2% and 82.8% | [15]; at 33.0 µM 92% | [15]; at 100.0 µM 94%
75% (active) and 64% (inactive): [14]; [17]

From PubChem BioAssay (NCI)
